Source: PubChem BioAssay
For some assays here: Measured potencies and affinities stand elsewhere. Activity calls are given as the source filed them. No rule for the calls is given here.

biological target: Plasmodium falciparum protein kinase 6 (PK6, PF3D7_1337100) (UniProt Q8IDW1); test: PfPK6 kinase inhibitors, biochemical, TCAMS library (AID 1159586); details: recombinant PfPK6, Kinase-Glo ATP depletion luminescence
Sequence (Q8IDW1 1-305): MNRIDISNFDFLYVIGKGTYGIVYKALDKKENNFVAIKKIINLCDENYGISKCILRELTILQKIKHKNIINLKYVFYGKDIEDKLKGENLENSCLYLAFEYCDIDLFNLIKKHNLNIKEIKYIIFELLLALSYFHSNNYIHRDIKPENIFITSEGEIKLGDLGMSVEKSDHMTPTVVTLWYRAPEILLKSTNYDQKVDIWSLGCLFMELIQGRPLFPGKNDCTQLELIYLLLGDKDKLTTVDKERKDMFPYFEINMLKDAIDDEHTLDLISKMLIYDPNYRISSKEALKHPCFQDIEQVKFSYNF

outcome, inactive:
COc1ccc2nccc(NN=CC=Cc3ccccc3)c2c1
CN(Cc1ccncc1)C(Cc1ccccc1)C1CCN(Cc2ccc(O)c(Cl)c2)CC1 (stereo not given)
C[C@@H]1CN(c2cnn(C/C=C/c3ccc(NC(=O)c4ccc5nonc5c4)cc3)c(=O)c2Cl)C[C@H](C)N1
Cc1oc(-c2ccccc2)nc1CCOc1ccc(C[C@H](Nc2ccccc2C(=O)c2ccccc2)C(=O)NCc2ccccn2)cc1
N#CC(NC(=O)C=Cc1ccccc1)c1ccccc1 (stereo not given)
COc1ccc(F)cc1-c1ccccc1CNC(=O)CN(C)S(=O)(=O)c1cc(C)cc(Cl)c1C
c1ccc(CCNc2ccnc(Nc3ccc4n[nH]nc4c3)n2)cc1
Oc1ccc(Cl)cc1Nc1nc(C(F)(F)F)nc2ccccc12
CCOc1ccc(-c2nonc2NC(=O)c2ccc(OC)cc2)cc1OCC
Cn1cc(Br)c(-c2cccc(Nc3ccnc4cc(-c5nccs5)ccc34)c2)n1
O=C(/C=C/c1ccc(Cl)cc1)NCCCCCN1CCN(C(=O)Nc2ccc(Cl)c(C(F)(F)F)c2)CC1
COc1c(C2CCN(CCCCNC(=O)c3ccc(-c4ccc(Cl)cc4)cc3)CC2)ccc2c1C(C)(C)CCC2(C)C
Cc1noc(C)c1-c1cccc(CNCc2cccc(-c3cccc(-c4nc5ccc(F)cc5[nH]4)c3)c2)c1
C=CCOC(=O)N1CCC(CNCc2ccc(-c3cccc(-c4nc5ccc(F)cc5[nH]4)c3)cc2)C1 (stereo not given)
Cc1ccc(CNC(=O)[C@H](CC(C)C)Nc2cc(C)nc(NCC3CCCCC3)n2)cc1
CC(Sc1nc2sccc2c(=O)n1C)C(=O)Nc1ccc2c(c1)OCO2 (stereo not given)
CCN(CC)S(=O)(=O)c1cc(-c2ccc(=O)n(CC(=O)c3ccc(C)cc3)n2)ccc1C
O=c1ccc2ccc(F)c3c2n1CC3CN1CCC(NCc2ccc(-c3cccc(Cl)c3)nc2)CC1 (stereo not given)
CCOc1cccc(C(=O)Nc2cccc(CN3CCCN(Cc4cccc(O)c4)CC3)c2)c1
COc1ccc(-c2ccc(NC(=O)c3cccc(F)c3)cc2)cc1CN1CCCN(C)CC1
Cc1ccc(Cl)cc1NC(=O)c1c(-c2ccccc2Cl)noc1C
CC[C@H](C)CNC(=O)c1cncc(-c2ccc(CN3CCC(N4CCCC4)CC3)cc2)c1
COc1ccc(NC(=O)/C=C/c2ccccc2Cl)cc1OCCN1CCC(O)(c2ccc(Cl)c(C(F)(F)F)c2)CC1
O=[N+]([O-])c1ccc(Nc2nc(NN=Cc3cccc(O)c3)nc(N3CCCC3)n2)cc1
CC(C)NCc1ccc(-c2ccc(NC(=O)c3ccc(Cl)cc3)cc2)cc1
Cc1c(C(=O)N(C)C)sc2c1c(=O)n(Cc1ccccc1)c(=O)n2CC(=O)Nc1ccccc1F
COc1ccc(CNC2Cc3ccccc3C2)cc1-c1ccc(S(=O)(=O)NCCc2ccccn2)s1
COc1cc(NC(=O)Nc2cccc3ccccc23)c(OC)cc1Cl
CCOC(=O)c1sc(C(C)Nc2ccccc2)nc1-c1ccccc1 (stereo not given)
COc1ccc(-c2cccc(CNC3CCN(C)CC3)c2)cc1S(=O)(=O)NCc1ccccc1
Cc1cc(C)cc(N2C(N)=NC(N)=NC2(C)C)c1
Nc1ncc(-c2ccc(Cl)c(Cl)c2)c(N)n1
COc1ccccc1C1CCN(C2CCC(NC(=O)/C=C/c3ccc(C(F)(F)F)cc3)CC2)CC1 (stereo not given)
CCOc1cc(Cc2cnc(N)nc2N)cc(OC)c1OC
COc1ccc(C=Cc2cc(N)c3ccccc3n2)cc1Br
COc1ccc(NS(=O)(=O)c2cc(NC(=O)Cn3ccccc3=O)ccc2N2CCCCC2)cc1
NC1CCCN(Cc2ccc(-c3ccc(-c4nc5ccccc5[nH]4)s3)cc2)C1 (stereo not given)
Clc1ccc(-c2ncc(-c3ccncc3)[nH]2)cc1Cl
CN(C)CCNCc1ccc(-c2ccc(-c3nc4ccc(F)cc4[nH]3)cc2)cc1
O=[N+]([O-])c1cccc(CNCC2CCN(Cc3ccc(-c4ccccc4)cc3)CC2)c1

biological target: Protein kinase 7 (PK7), Plasmodium falciparum 3D7 (PF3D7_0213400) (UniProt Q7YTF7); test: inhibition of Plasmodium PK7 catalytic activity – biochemical, TCAMS antimalarial set, Kinase-Glo luminescence (AID 1159587); details: recombinant PfPK7, Kinase-Glo ATP depletion luminescence
Sequence (Q7YTF7 1-343): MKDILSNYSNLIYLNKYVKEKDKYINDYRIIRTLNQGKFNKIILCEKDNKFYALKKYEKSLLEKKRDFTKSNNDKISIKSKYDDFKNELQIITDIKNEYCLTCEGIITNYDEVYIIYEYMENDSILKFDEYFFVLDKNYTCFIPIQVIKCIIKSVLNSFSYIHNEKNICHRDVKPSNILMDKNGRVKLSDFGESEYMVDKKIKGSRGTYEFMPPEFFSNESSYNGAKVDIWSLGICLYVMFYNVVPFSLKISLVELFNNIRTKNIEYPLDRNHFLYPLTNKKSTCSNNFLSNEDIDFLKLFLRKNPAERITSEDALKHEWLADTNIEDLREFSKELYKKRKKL

outcome, inactive:
COc1ccc2nccc(NN=CC=Cc3ccccc3)c2c1
CN(Cc1ccncc1)C(Cc1ccccc1)C1CCN(Cc2ccc(O)c(Cl)c2)CC1 (stereo not given)
C[C@@H]1CN(c2cnn(C/C=C/c3ccc(NC(=O)c4ccc5nonc5c4)cc3)c(=O)c2Cl)C[C@H](C)N1
Cc1oc(-c2ccccc2)nc1CCOc1ccc(C[C@H](Nc2ccccc2C(=O)c2ccccc2)C(=O)NCc2ccccn2)cc1
N#CC(NC(=O)C=Cc1ccccc1)c1ccccc1 (stereo not given)
COc1ccc(F)cc1-c1ccccc1CNC(=O)CN(C)S(=O)(=O)c1cc(C)cc(Cl)c1C
c1ccc(CCNc2ccnc(Nc3ccc4n[nH]nc4c3)n2)cc1
Oc1ccc(Cl)cc1Nc1nc(C(F)(F)F)nc2ccccc12
CCOc1ccc(-c2nonc2NC(=O)c2ccc(OC)cc2)cc1OCC
Cn1cc(Br)c(-c2cccc(Nc3ccnc4cc(-c5nccs5)ccc34)c2)n1
O=C(/C=C/c1ccc(Cl)cc1)NCCCCCN1CCN(C(=O)Nc2ccc(Cl)c(C(F)(F)F)c2)CC1
COc1c(C2CCN(CCCCNC(=O)c3ccc(-c4ccc(Cl)cc4)cc3)CC2)ccc2c1C(C)(C)CCC2(C)C
Cc1noc(C)c1-c1cccc(CNCc2cccc(-c3cccc(-c4nc5ccc(F)cc5[nH]4)c3)c2)c1
C=CCOC(=O)N1CCC(CNCc2ccc(-c3cccc(-c4nc5ccc(F)cc5[nH]4)c3)cc2)C1 (stereo not given)
Cc1ccc(CNC(=O)[C@H](CC(C)C)Nc2cc(C)nc(NCC3CCCCC3)n2)cc1
CC(Sc1nc2sccc2c(=O)n1C)C(=O)Nc1ccc2c(c1)OCO2 (stereo not given)
CCN(CC)S(=O)(=O)c1cc(-c2ccc(=O)n(CC(=O)c3ccc(C)cc3)n2)ccc1C
O=c1ccc2ccc(F)c3c2n1CC3CN1CCC(NCc2ccc(-c3cccc(Cl)c3)nc2)CC1 (stereo not given)
CCOc1cccc(C(=O)Nc2cccc(CN3CCCN(Cc4cccc(O)c4)CC3)c2)c1
COc1ccc(-c2ccc(NC(=O)c3cccc(F)c3)cc2)cc1CN1CCCN(C)CC1
Cc1ccc(Cl)cc1NC(=O)c1c(-c2ccccc2Cl)noc1C
CC[C@H](C)CNC(=O)c1cncc(-c2ccc(CN3CCC(N4CCCC4)CC3)cc2)c1
COc1ccc(NC(=O)/C=C/c2ccccc2Cl)cc1OCCN1CCC(O)(c2ccc(Cl)c(C(F)(F)F)c2)CC1
O=[N+]([O-])c1ccc(Nc2nc(NN=Cc3cccc(O)c3)nc(N3CCCC3)n2)cc1
CC(C)NCc1ccc(-c2ccc(NC(=O)c3ccc(Cl)cc3)cc2)cc1
Cc1c(C(=O)N(C)C)sc2c1c(=O)n(Cc1ccccc1)c(=O)n2CC(=O)Nc1ccccc1F
COc1ccc(CNC2Cc3ccccc3C2)cc1-c1ccc(S(=O)(=O)NCCc2ccccn2)s1
COc1cc(NC(=O)Nc2cccc3ccccc23)c(OC)cc1Cl
CCOC(=O)c1sc(C(C)Nc2ccccc2)nc1-c1ccccc1 (stereo not given)
COc1ccc(-c2cccc(CNC3CCN(C)CC3)c2)cc1S(=O)(=O)NCc1ccccc1
Cc1cc(C)cc(N2C(N)=NC(N)=NC2(C)C)c1
Nc1ncc(-c2ccc(Cl)c(Cl)c2)c(N)n1
COc1ccccc1C1CCN(C2CCC(NC(=O)/C=C/c3ccc(C(F)(F)F)cc3)CC2)CC1 (stereo not given)
CCOc1cc(Cc2cnc(N)nc2N)cc(OC)c1OC
COc1ccc(C=Cc2cc(N)c3ccccc3n2)cc1Br
COc1ccc(NS(=O)(=O)c2cc(NC(=O)Cn3ccccc3=O)ccc2N2CCCCC2)cc1
NC1CCCN(Cc2ccc(-c3ccc(-c4nc5ccccc5[nH]4)s3)cc2)C1 (stereo not given)
Clc1ccc(-c2ncc(-c3ccncc3)[nH]2)cc1Cl
CN(C)CCNCc1ccc(-c2ccc(-c3nc4ccc(F)cc4[nH]3)cc2)cc1
O=[N+]([O-])c1cccc(CNCC2CCN(Cc3ccc(-c4ccccc4)cc3)CC2)c1
